Screening results: PubChem, National Center for Advancing Translational Sciences (NCATS)
Sampled rows, rich in hits. Any-hit rate of the full collection: about 1.9%.
PINK1 expr mod: PINK1 expression modulation; Potency, µM (titrated, usually from 76.6 µM), actives largely listed as activators; PINK1 immunofluorescence, high-content cytometry, 24 h; hit rate 0.2% among 410,000; active means well fitted activation curve with a large enough effect; inconclusive means small, poorly fitted or top-dose-only effect; cell line not stated here; further: nearly all actives have a fitted effect of over 65% in size
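PINK1 protein, normally rapidly degraded, was detected by immunofluorescence after 24 hour compound treatment of a stable cell line. Titration data (5 concentrations) came from laser-scanning cytometry, with CCCP-treated wells as controls.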
MLL CXXC-DNA inh: blocks binding of human MLL CXXC domain to DNA. MLL-CXXC / FITC-HOXA9 DNA fluorescence polarization. Potency, µM (top dose mostly 115 µM), most hits filed as inhibitors. hit rate 0.037% among 290,000; active means well fitted inhibition curve with a large enough effect in the polarisation, with a control signal flat, not every such curve was filed as active; inconclusive means small, poorly fitted or top-dose-only effect, or effect the other way, or a change in a side signal; inactive means no such curve, though single readings can be large or run the other way; the % refers to the polarisation
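Steps: dispense CXXC domain solution (7 uM) → pin compounds or unlabeled HOX-A9 DNA control → 5 min ambient → add FLSN-HOX-A9 solution (50 nM) → spin → 30 min ambient → fluorescence polarization. Tris pH 7.5/NaCl/DTT/BSA buffer.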
ClpP mod: qHTS Assay for Activators of ClpP | ATP-dependent Clp protease proteolytic subunit (Bacillus subtilis (strain 168)), P80244 | hit rate 1.9% among 340,000 | Potency, µM (highest dose often 57.5 µM) | purified B. subtilis ClpP, FRET peptide cleavage, 20 min; active means well fitted falling curve with a large enough effect; inconclusive means small, poorly fitted or top-dose-only effect; inactive means no such curve, though single readings can be large or run the other way; further: the source files actives as falling curves though it sought activators and does not explain the sign; nearly all actives have a fitted effect of over 65% in size
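Buffer: 100 mM Tris/HCl pH8, 100 mM KCl, 0.05% low protease BSA, 2.5% glycerol, 0.01% Tween-20. ClpP 10 microg/mL final; 20 min RT; delta FRET normalized to ADEP and DMSO controls.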
Menin MLL FP FL: inhibitors of human menin-MLL interaction, wild-type MLL peptide | Fluorescence polarization, fluorescein-MLL peptide displacement from menin | FP activity change, % at 61.4 µM | 290,000 tested, under 10 active | AID 1766; active means well fitted curve in the direction sought with a large enough effect in the polarisation, not every such curve was filed as active; inconclusive means small, poorly fitted or top-dose-only effect, or effect the other way, or a change in a side signal; inactive means no such curve, though single readings can be large or run the other way; the % refers to the polarisation
Epigenetic reg: epigenetic control regulation, reporter derepression; murine LDR cells, GFP reporter derepression, 30 h; Potency, µM (top dose mostly 53.9 µM), most hits filed as activators; hit rate 0.2% among 280,000; active means well fitted activation curve with a large enough effect; inconclusive means small, poorly fitted or top-dose-only effect; further: nearly all actives have a fitted effect of over 60% in size
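Reporter derepression read as number of fluorescent GFP-positive objects, 20-120 um in size, counted by laser-scanning cytometer. Mouse LDR line with an epigenetically silenced CMV-GFP locus; compound incubation 30 h, 37 C.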
Menin-MLL TR inh: inhibitors of human menin-MLL interaction, mutant MLL peptide; O00255; Menin + Texas Red MLL mutant peptide, fluorescence polarization; Potency, µM (titrated, usually from 61.6 µM), hits mostly inhibitors; hit rate 0.23% among 270,000; AID 1768; active means well fitted inhibition curve with a large enough effect in the polarisation, with a control signal flat, not every such curve was filed as active; inconclusive means small, poorly fitted or top-dose-only effect, or effect the other way, or a change in a side signal; inactive means no such curve, though single readings can be large or run the other way; the % refers to the polarisation
Target sequence (O00255 whole entry, looked up): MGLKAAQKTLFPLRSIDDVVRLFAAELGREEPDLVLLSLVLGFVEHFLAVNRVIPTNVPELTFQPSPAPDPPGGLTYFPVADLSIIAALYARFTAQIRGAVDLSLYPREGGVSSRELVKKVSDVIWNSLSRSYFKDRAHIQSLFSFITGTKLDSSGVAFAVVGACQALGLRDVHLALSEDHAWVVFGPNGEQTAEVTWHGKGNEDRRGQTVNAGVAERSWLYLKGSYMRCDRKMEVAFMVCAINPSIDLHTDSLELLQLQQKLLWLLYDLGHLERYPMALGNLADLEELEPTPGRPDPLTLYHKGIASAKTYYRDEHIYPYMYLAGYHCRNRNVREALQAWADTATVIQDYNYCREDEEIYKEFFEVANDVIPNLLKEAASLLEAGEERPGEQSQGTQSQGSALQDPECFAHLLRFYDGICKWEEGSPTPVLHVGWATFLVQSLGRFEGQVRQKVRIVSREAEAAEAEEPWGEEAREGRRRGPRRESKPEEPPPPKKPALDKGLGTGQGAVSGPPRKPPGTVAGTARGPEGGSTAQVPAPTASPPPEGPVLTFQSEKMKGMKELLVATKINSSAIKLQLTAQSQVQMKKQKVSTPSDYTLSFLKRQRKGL
Numbers stand for hits; n = inactive; u = inconclusive; x = not tested or not shown.

SMILES	PINK1 expr mod	MLL CXXC-DNA inh	ClpP mod	Menin MLL FP FL	Epigenetic reg	Menin-MLL TR inh
CCCCCC(=O)Nc1c(-c2ccc(OC)cc2)c(=O)c2ccccc2n1C	n	n	25.1µM	n	n	x
CCNC(=O)COC(=O)c1ccc(-c2nc3ccccc3s2)s1	n	n	n	n	n	n
Nc1cc([N+](=O)[O-])cc(N)c1N	n	x	n	x	x	x
O=C(CC(c1cccs1)N1Cc2ccccc2C1=O)Nc1cccc(F)c1 (stereo unspecified)	n	x	n	x	n	x
COC(=O)[C@@H]1C=C[C@H](C)[C@H](CCOc2ccccc2)O1	x	x	x	n	n	n
CCN1C(=O)c2cccc3c(NC(=O)c4ccc5c(c4)OCCO5)ccc1c23	u	u	n	u	22µM	u
COc1ccc2c(c1)c(=O)oc1cc(OCC(=O)NC3CC3)ccc12	n	n	u	n	n	n
COc1ccc(-c2[nH]n(-c3ccc([N+](=O)[O-])cc3)c(=O)c2C=NCc2ccc(F)cc2)cc1	n	n	n	n	u	u
COc1ccc(N2CCN(C(=O)c3ccccc3NS(=O)(=O)c3ccccc3)CC2)cc1	n	n	28µM	x	x	x
Cc1nc(SCc2nc3cc(Cl)c(F)cc3[nH]2)c2oc3ccccc3c2n1	14µM	x	x	x	x	x
COc1ccc(C2C=C(c3ccccc3)Nc3nnnn32)cc1 (stereo unspecified)	n	n	u	u	n	n
COc1ccc2[nH]c(=O)c(CNc3ccccc3)cc2c1	n	n	15.8µM	n	n	n
COC(=O)c1ccccc1S(=O)(=O)NC(=O)c1ccccc1	n	n	20µM	n	n	n
CCOc1ccc2[nH]c(=O)c(C(c3nnnn3C3CCCCC3)N3CCN(C)CC3)cc2c1 (stereo unspecified)	n	n	25.1µM	n	n	n
O=c1oc(-c2ccc(C(F)(F)F)cc2)nn1Cc1cc(Cl)ccc1O	x	x	x	n	x	n
COc1ccc(OC)c(/C=C2\NC(=O)NC2=O)c1	n	n	n	n	x	n
Cc1ccc(CN2CCc3nnc(C(NS(C)(=O)=O)C(C)C)n3CC2)cc1C (stereo unspecified)	n	x	x	x	x	x
Cc1c(NC(=O)c2cc(-c3ccccc3)nc3ccccc23)c(=O)n(-c2ccccc2)n1C	n	x	n	x	x	x
CC(C)c1c(C(=O)NCc2cccnc2)cnn1-c1nccc(-c2cccs2)n1	n	x	x	x	x	x
c1ccc2[nH]c(-c3cscn3)nc2c1	n	n	n	n	n	n
COc1ccc(CNc2cccc3[nH]c(C(F)(F)F)nc23)cc1OC	25µM	n	n	n	x	u
c1ccc(-c2ncnc3nc4n(c23)CCC4)cc1	7.9µM	n	n	n	n	u
COC(=O)c1c(-c2cccs2)csc1NC(=O)COc1ccc(C(C)C)cc1	n	x	28.2µM	x	n	x
Cc1cc(=O)oc2cc(OCC3CC(c4ccccc4)=NO3)ccc12 (stereo unspecified)	n	n	28µM	n	n	n
COc1cc(CC(NC(C)=O)C(=O)NC2CCN(c3nc(C)cc(C)c3C#N)CC2)cc(OC)c1 (stereo unspecified)	n	n	u	n	n	n
SMILES	PINK1 expr mod	MLL CXXC-DNA inh	ClpP mod	Menin MLL FP FL	Epigenetic reg	Menin-MLL TR inh
Cc1ccc(S(=O)(=O)c2c(N)n(CCCO)c3nc4ccccc4nc23)cc1	n	n	n	n	n	n
COc1ccc2oc(C(=O)OCC(=O)NC3CCCCC3)c(C)c2c1	n	x	16µM	x	x	x
CC(C)OC(=O)c1cc2c(ccn2C)n1CC(=O)N(Cc1ccccc1)c1ccccc1	n	n	28µM	n	n	n
C#CCNC(=O)C[C@@H]1C[C@@]2(C(=O)OC)CCCCC=C2N(CCCCCCCC)C1=O	n	x	n	x	x	x
CN(C)C=Nc1ncc2c3ccccc3n(CCN(C)C)c2c1C#N	n	n	u	n	n	n
O=C(Nc1cc(Cl)ccc1-n1cncn1)c1ccco1	n	x	n	x	x	x
COCC(=O)Nc1cc(C(=O)NC2Cc3ccccc3C2)cc2nc(-c3cccnc3)n(C)c12	n	x	x	x	x	x
